# Results reported in the supplement of paper PMC4466140.
# Assays:
# Test in all cases: SPOT peptide array binding signal intensity (averaged, normalized) (arbitrary units (background-subtracted, floor 0; scale differs between SH3 domains)); higher = stronger binding of the SH3 domain to the peptide
# AgAbp1 = molecular target: AgAbp1
# Description: (§1)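 GST-tagged SH3 domains from S. cerevisiae (Sc), A. gossypii (Ag), C. albicans (Ca) and S. pombe (Sp) were incubated at 10 ug/ml overnight at 4 C on cellulose SPOT membranes carrying 292 synthetic 15-mer peptides mined from the S. cerevisiae proteome (cysteines replaced by serines). Binding was detected with anti-GST antibody, HRP secondary and chemiluminescence, quantified with Genespotter, and reported as normalized spot intensities averaged over biological replicates.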
# AgBbc1 = molecular target: AgBbc1
# Description: as §1
# AgBem1-D1 = molecular target: AgBem1-D1
# Description: as §1
# AgBzz1-D1 = molecular target: AgBzz1-D1
# Description: as §1
# AgBzz1-D2 = molecular target: AgBzz1-D2
# Description: as §1
# AgCyk3 = molecular target: AgCyk3
# Description: as §1
# AgFus1 = molecular target: AgFus1
# Description: as §1
# AgHof1 = molecular target: AgHof1
# Description: as §1
# AgHse1 = molecular target: AgHse1
# Description: as §1
# AgLsb1 = molecular target: AgLsb1
# Description: as §1
# AgLsb4 = molecular target: AgLsb4
# Description: as §1
# AgMyo5 = molecular target: AgMyo5
# Description: as §1
# AgNbp2 = molecular target: AgNbp2
# Description: as §1
# AgRvs167 = molecular target: AgRvs167
# Description: as §1
# AgSho1 = molecular target: AgSho1
# Description: as §1
# AgSla1-D1-D2 = molecular target: AgSla1-D1-D2
# Description: as §1
# AgSla1-D3 = molecular target: AgSla1-D3
# Description: as §1
# CaAbp1-D1 = molecular target: CaAbp1-D1
# Description: as §1
# CaAbp1-D2 = molecular target: CaAbp1-D2
# Description: as §1
# CaBbc1 = molecular target: CaBbc1
# Description: as §1
# CaBem1-D1 = molecular target: CaBem1-D1
# Description: as §1
# CaBzz1-D1 = molecular target: CaBzz1-D1
# Description: as §1
# CaBzz1-D2 = molecular target: CaBzz1-D2
# Description: as §1
# CaCyk3 = molecular target: CaCyk3
# Description: as §1
# CaFus1 = molecular target: CaFus1
# Description: as §1
# CaHof1 = molecular target: CaHof1
# Description: as §1
# CaHse1 = molecular target: CaHse1
# Description: as §1
# CaLsb1 = molecular target: CaLsb1
# Description: as §1
# CaLsb4 = molecular target: CaLsb4
# Description: as §1
# CaMyo5 = molecular target: CaMyo5
# Description: as §1
# CaNbp2 = molecular target: CaNbp2
# Description: as §1
# CaRvs167 = molecular target: CaRvs167
# Description: as §1
# CaRvs167-3 = molecular target: CaRvs167-3
# Description: as §1
# CaSho1 = molecular target: CaSho1
# Description: as §1
# CaSla1-D1-D2 = molecular target: CaSla1-D1-D2
# Description: as §1
# CaSla1-D3 = molecular target: CaSla1-D3
# Description: as §1
# ScAbp1 = molecular target: ScAbp1
# Description: as §1
# ScBbc1 = molecular target: ScBbc1
# Description: as §1
# ScBem1-D1 = molecular target: ScBem1-D1
# Description: as §1
# ScBzz1-D1 = molecular target: ScBzz1-D1
# Description: as §1
# ScBzz1-D2 = molecular target: ScBzz1-D2
# Description: as §1
# ScCyk3 = molecular target: ScCyk3
# Description: as §1
# ScFus1 = molecular target: ScFus1
# Description: as §1
# ScHof1 = molecular target: ScHof1
# Description: as §1
# ScHse1 = molecular target: ScHse1
# Description: as §1
# ScLsb1 = molecular target: ScLsb1
# Description: as §1
# ScLsb2 = molecular target: ScLsb2
# Description: as §1
# ScLsb3 = molecular target: ScLsb3
# Description: as §1
# ScLsb4 = molecular target: ScLsb4
# Description: as §1
# ScMyo3 = molecular target: ScMyo3
# Description: as §1
# ScMyo5 = molecular target: ScMyo5
# Description: as §1
# ScNbp2 = molecular target: ScNbp2
# Description: as §1
# ScPex13 = molecular target: ScPex13
# Description: as §1
# ScRvs167 = molecular target: ScRvs167
# Description: as §1
# ScSho1 = molecular target: ScSho1
# Description: as §1
# ScSla1-D1-D2 = molecular target: ScSla1-D1-D2
# Description: as §1
# ScSla1-D3 = molecular target: ScSla1-D3
# Description: as §1
# SpAbp1-D1 = molecular target: SpAbp1-D1
# Description: as §1
# SpBbc1 = molecular target: SpBbc1
# Description: as §1
# SpBzz1-D1 = molecular target: SpBzz1-D1
# Description: as §1
# SpBzz1-D2 = molecular target: SpBzz1-D2
# Description: as §1
# SpCyk3 = molecular target: SpCyk3
# Description: as §1
# SpHof1 = molecular target: SpHof1
# Description: as §1
# SpHof1-2 = molecular target: SpHof1-2
# Description: as §1
# SpHof1-3 = molecular target: SpHof1-3
# Description: as §1
# SpHse1 = molecular target: SpHse1
# Description: as §1
# SpLsb1 = molecular target: SpLsb1
# Description: as §1
# SpLsb4 = molecular target: SpLsb4
# Description: as §1
# SpMyo1 = molecular target: SpMyo1
# Description: as §1
# SpNbp2 = molecular target: SpNbp2
# Description: as §1
# SpPex13 = molecular target: SpPex13
# Description: as §1
# SpRvs167 = molecular target: SpRvs167
# Description: as §1
# SpSla1-D1-D2 = molecular target: SpSla1-D1-D2
# Description: as §1
# SpSla1-D3 = molecular target: SpSla1-D3
# Description: as §1
binder,measurement,setting,value
NILKRRPLKLEAPSK,SPOT peptide array binding signal intensity,AgAbp1,27.5
same,SPOT peptide array binding signal intensity,AgBbc1,0.25
same,SPOT peptide array binding signal intensity,AgBem1-D1,65
same,SPOT peptide array binding signal intensity,AgBzz1-D1,14
same,SPOT peptide array binding signal intensity,AgBzz1-D2,8
same,SPOT peptide array binding signal intensity,AgCyk3,≤ 0
same,SPOT peptide array binding signal intensity,AgFus1,77
same,SPOT peptide array binding signal intensity,AgHof1,1.25
same,SPOT peptide array binding signal intensity,AgHse1,1740
same,SPOT peptide array binding signal intensity,AgLsb1,0.5
same,SPOT peptide array binding signal intensity,AgLsb4,41
same,SPOT peptide array binding signal intensity,AgMyo5,≤ 0
same,SPOT peptide array binding signal intensity,AgNbp2,32
same,SPOT peptide array binding signal intensity,AgRvs167,4.5
same,SPOT peptide array binding signal intensity,AgSho1,≤ 0
same,SPOT peptide array binding signal intensity,AgSla1-D1-D2,7
same,SPOT peptide array binding signal intensity,AgSla1-D3,≤ 0
same,SPOT peptide array binding signal intensity,CaAbp1-D1,478
same,SPOT peptide array binding signal intensity,CaAbp1-D2,96
same,SPOT peptide array binding signal intensity,CaBbc1,1.25
same,SPOT peptide array binding signal intensity,CaBem1-D1,≤ 0
same,SPOT peptide array binding signal intensity,CaBzz1-D1,≤ 0
same,SPOT peptide array binding signal intensity,CaBzz1-D2,14
same,SPOT peptide array binding signal intensity,CaCyk3,8
same,SPOT peptide array binding signal intensity,CaFus1,534
same,SPOT peptide array binding signal intensity,CaHof1,0.25
same,SPOT peptide array binding signal intensity,CaHse1,27.5
same,SPOT peptide array binding signal intensity,CaLsb1,≤ 0
same,SPOT peptide array binding signal intensity,CaLsb4,≤ 0
same,SPOT peptide array binding signal intensity,CaMyo5,1.5
same,SPOT peptide array binding signal intensity,CaNbp2,284
same,SPOT peptide array binding signal intensity,CaRvs167,31.7
same,SPOT peptide array binding signal intensity,CaRvs167-3,24
same,SPOT peptide array binding signal intensity,CaSho1,93.5
same,SPOT peptide array binding signal intensity,CaSla1-D1-D2,10.5
same,SPOT peptide array binding signal intensity,CaSla1-D3,≤ 0
same,SPOT peptide array binding signal intensity,ScAbp1,296
same,SPOT peptide array binding signal intensity,ScBbc1,≤ 0
same,SPOT peptide array binding signal intensity,ScBem1-D1,10
same,SPOT peptide array binding signal intensity,ScBzz1-D1,12
same,SPOT peptide array binding signal intensity,ScBzz1-D2,≤ 0
same,SPOT peptide array binding signal intensity,ScCyk3,33
same,SPOT peptide array binding signal intensity,ScFus1,149
same,SPOT peptide array binding signal intensity,ScHof1,≤ 0
same,SPOT peptide array binding signal intensity,ScHse1,2660
same,SPOT peptide array binding signal intensity,ScLsb1,2.5
same,SPOT peptide array binding signal intensity,ScLsb2,1
same,SPOT peptide array binding signal intensity,ScLsb3,76
same,SPOT peptide array binding signal intensity,ScLsb4,2
same,SPOT peptide array binding signal intensity,ScMyo3,0.25
same,SPOT peptide array binding signal intensity,ScMyo5,≤ 0
same,SPOT peptide array binding signal intensity,ScNbp2,46
same,SPOT peptide array binding signal intensity,ScPex13,≤ 0
same,SPOT peptide array binding signal intensity,ScRvs167,2.5
same,SPOT peptide array binding signal intensity,ScSho1,368
same,SPOT peptide array binding signal intensity,ScSla1-D1-D2,39
same,SPOT peptide array binding signal intensity,ScSla1-D3,≤ 0
same,SPOT peptide array binding signal intensity,SpAbp1-D1,64.5
same,SPOT peptide array binding signal intensity,SpBbc1,0.75
same,SPOT peptide array binding signal intensity,SpBzz1-D1,64
same,SPOT peptide array binding signal intensity,SpBzz1-D2,≤ 0
same,SPOT peptide array binding signal intensity,SpCyk3,≤ 0
same,SPOT peptide array binding signal intensity,SpHof1,48.8
same,SPOT peptide array binding signal intensity,SpHof1-2,≤ 0
same,SPOT peptide array binding signal intensity,SpHof1-3,699
same,SPOT peptide array binding signal intensity,SpHse1,1400
same,SPOT peptide array binding signal intensity,SpLsb1,1
same,SPOT peptide array binding signal intensity,SpLsb4,3.5
same,SPOT peptide array binding signal intensity,SpMyo1,≤ 0
same,SPOT peptide array binding signal intensity,SpNbp2,58
same,SPOT peptide array binding signal intensity,SpPex13,≤ 0
same,SPOT peptide array binding signal intensity,SpRvs167,1.33
same,SPOT peptide array binding signal intensity,SpSla1-D1-D2,2
same,SPOT peptide array binding signal intensity,SpSla1-D3,≤ 0
